High-throughput results deposited in PubChem by several laboratories.
GluA2 TARP mod – GluA2-stargazin AMPA receptor complex modulation; actives 3.5% (n = 40,000); AID 1259245; calls only at 30 µM; HEK293 GluA2+stargazin, membrane potential dye (FDSS), glutamate EC50; hits were called plate by plate, in both directions; O88602+P19491;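 active = any of four per-well response measures lying three or more SD from its plate-wide compound average, in either direction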
GIRK2 activator – Activators of human GIRK2-containing channels; P48051; HEK293 GIRK2/NPY4 cells, thallium flux fluorescence; activation (% efficacy), % for hits at 75 µM; 34,000 tested, under 10 active; AID 1259324;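 active = primary screen hit, no activity in plain HEK293 cells, and in GIRK2-only cells above 5% efficacy rising with concentration; inactive = the rest, including fluorescent compounds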;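 also: efficacy is normalized control-subtracted fluorescence 15 s after thallium addition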
Target sequence (P48051 whole entry, looked up): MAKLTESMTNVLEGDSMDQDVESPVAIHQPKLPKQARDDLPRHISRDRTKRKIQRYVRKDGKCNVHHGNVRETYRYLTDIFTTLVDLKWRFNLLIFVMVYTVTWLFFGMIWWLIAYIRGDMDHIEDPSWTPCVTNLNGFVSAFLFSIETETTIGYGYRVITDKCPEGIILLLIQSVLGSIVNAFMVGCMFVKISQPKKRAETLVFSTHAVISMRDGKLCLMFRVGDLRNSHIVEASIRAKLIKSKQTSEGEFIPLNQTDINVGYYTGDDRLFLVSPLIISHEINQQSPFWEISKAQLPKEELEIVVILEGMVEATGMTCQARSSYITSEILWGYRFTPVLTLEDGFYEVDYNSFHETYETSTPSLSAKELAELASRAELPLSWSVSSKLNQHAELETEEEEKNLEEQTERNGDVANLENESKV
* hit, by the source's call; i = inactive; . = no result given; + = active, no number; ! = not confirmed by another sample. Only a selection was taken, and hits are over-represented in it overall.

SMILES	GluA2 TARP mod	GIRK2 activator
COc1cc(OC)cc(C(=O)Nc2nnc(-c3cc(C)n(C)n3)o2)c1	+	i
O=C(Nc1cccnc1)c1ccc(S(=O)(=O)NC2CCCC2)cc1	i	i
COc1cc(/C=C2\Oc3cc(OC(=O)c4c(OC)cccc4OC)ccc3C2=O)cc(OC)c1OC	i	.
O=C(COc1ccc2c(c1)OCO2)NCCCn1nc(-c2ccc(Cl)cc2)ccc1=O	i	i
COc1cccc(S(=O)(=O)NCCC(O)C2CC2)c1 (configuration not stated)	+	i
CSc1ccccc1NC(=O)c1ccc(=O)n(Cc2ccccc2Cl)c1	+	i
O=C(NCc1cccs1)c1coc(NC(=O)c2ccco2)n1	+	i
Cc1cc(NC(=O)c2c(F)cccc2F)n(-c2nc3c(cnn3-c3ccc(C)c(C)c3)c(=O)[nH]2)n1	+	i
O=C(Nc1ccc(Br)cc1)c1ccc(=O)n(Cc2cccc([N+](=O)[O-])c2)c1	+	i
O=C(CCc1ccccc1)N1CCN(c2ncnc3c2nnn3-c2ccccc2)CC1	i	.
COc1ccc(Cl)cc1C(=O)Nc1ccc2c(c1)N(C(=O)c1cccs1)CC2	.	i
O=C(Cc1csc(Nc2ccccc2)n1)NCCc1ccccc1	i	i
O=C(NCC#CCN1CCc2ccccc2C1)NCc1cccs1	i	i
COC(=O)/C=C1\S/C(=N/Nc2nc(C)cc(C)n2)N(c2ccccc2)C1=O	.	i
Cn1c(=O)[nH]c(=O)c2c1nc(N1CCN(CC(N)=O)CC1)n2CCCc1ccccc1	+	.
CC(=O)c1ccc(N2CCN(C(=O)c3cccc(N4CCCS4(=O)=O)c3)CC2)cc1	i	.
COc1ccc(-c2ccc(C)c(NS(=O)(=O)c3ccc(NC(=O)C(C)C)cc3)c2)nn1	+	i
COc1ccc(NC(=O)CSC2=NC(C)(C)N=C2c2ccccc2)cc1OC	i	i
COc1ccc(CCS(=O)(=O)N(Cc2ccsc2)C2CC2)cc1	.	i
O=C(NCCc1ccsc1)C1(c2ccc(Cl)cc2)CCCC1	+	i
CCc1ccc(S(=O)(=O)Nc2ccc3c(c2)N(C(=O)C2CC2)CC3)s1	+	i
COc1ccc(C(=O)Nc2ccc(-n3c(C)nc4ccccc4c3=O)cc2)cc1OC	i	.
CC(c1ccccc1)n1c(C2CC(=O)N(C(C)(C)C)C2)nc2ccccc21 (configuration not stated)	+	.
CCOc1ccccc1NC(=O)CSc1nnnn1-c1cccc(C)c1	+!	i
COC(=O)c1sccc1NC(=O)CN1CCCN(Cc2ccccc2)S1(=O)=O	i	.
SMILES	GluA2 TARP mod	GIRK2 activator
COc1ccc(N(CC(O)CNCCC(C)C)S(=O)(=O)c2ccc(C)cc2)cc1 (configuration not stated)	+	.
O=C(c1ccccc1F)N1CCC(CNS(=O)(=O)c2ccc(OC(F)(F)F)cc2)CC1	i	i
O=C(CSCc1ccccc1)N1CCN(c2ncnc3c2nnn3-c2ccccc2)CC1	i	.
CCOC(=O)c1c(SCc2cccc([N+](=O)[O-])c2)nc(=O)[nH]c1C	i	i
O=C(C1CCCCC1)N1CCN(c2ccc(-c3ccncc3)nn2)CC1	i	i
Cc1cc(NC(=O)c2c(F)cccc2F)n(-c2nc3c(cnn3-c3cccc(Cl)c3)c(=O)[nH]2)n1	i	i
CCn1c(SCc2nc(-c3ccc(OC)c(OC)c3)no2)nc2ccccc2c1=O	+	.
CCC(=O)Nc1ccc2c(COC)cc(=O)[nH]c2c1	.	i
CCCCN1CC(c2nc3ccccc3n2Cc2ccc(Cl)cc2)CC1=O (configuration not stated)	i	.
COc1ccc(CC(=O)Nc2ccc3c(c2)N(S(=O)(=O)c2ccc(C)cc2)CCC3)cc1	i	i
Cc1ccc(C(=O)N2CCN(c3nc(C)cc(N4CCCCC4)n3)CC2)cc1	i	.
Cc1ccnc(Nc2ccc(N3CCN(S(=O)(=O)c4ccc(F)cc4)CC3)nn2)c1	.	i
COc1cc(/C=C2\SC(=S)N(c3cccc(C)c3C)C2=O)cc(OC)c1OC	+	.
O=C(Nc1cc(-c2ccco2)nn1-c1nc2c(c(=O)[nH]1)CCC2)C1CC1	+	i
COC(=O)CSc1ccnc2c1c(=O)n(C)c(=O)n2C	+	i
CCOC(=O)CC(=O)CSc1cc(C)c(C#N)c2nc3ccccc3n12	i	i
O=[N+]([O-])c1ccc(O)c(/C=C/c2ccc3cccc(O)c3n2)c1	i	.
CCc1ccc(S(=O)(=O)NCCCn2nc(-c3ccccc3)ccc2=O)s1	i	i
Cn1c(=O)c2c(SCC(=O)N3CCOCC3)ccnc2n(C)c1=O	+	.
COc1cc(/C=C/c2ccc3cccc(O)c3n2)ccc1OCc1ccccc1	i	.
Cc1ccc(CNC(=O)c2nnn(-c3ccc(F)cc3)c2-c2ccncc2)cc1C	i	i
COC(=O)c1ccc2c(=O)n(CCC(=O)N3CCOCC3)c(=S)[nH]c2c1	+	i
COc1ccccc1CCNC(=O)c1cc2c(=O)n(C)c(=O)n(C)c2s1	i	i
